Screening results: PubChem BioAssay, Sanford-Burnham Center for Chemical Genomics
NALP1 inh: blocks the NALP1 inflammasome reconstituted in yeast; S. cerevisiae NALP1/ASC/caspase-1 growth, X-gal OD620, 72 h; inhibition, % at 10 µM; hit rate 0.61% among 280,000; AID 2071; in the data active = inhibition mostly above about 24%, no sharp cut-off; inactive = mostly below about 32%
tim10-1 inh: growth inhibitors of tim10-1 mutant yeast; S. cerevisiae tim10-1 ts strain growth, BacTiter-Glo, 24 h; inhibition, % at 20 µM; hit rate 2.2% among 330,000;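 active = inhibition of at least 40%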;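 also: mutant grown at 25 °C; 0% = DMSO wells with yeast and 100% = wells holding no yeast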
NALP3 yeast inh: inhibitors of NALP3 inflammasome in yeast. hit rate 0.39% among 330,000. Yeast reconstituted NLRP3/ASC/caspase-1, beta-gal luminescence, 24 h. AID 2825. inhibition, % at 10 µM;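 active = inhibition of 50% or more; inactive = inhibition below 50%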;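 also: plate controls were induced DMSO wells for no effect and uninduced yeast grown without galactose for full effect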
tim23-1 inh: growth inhibitors of tim23-1 mutant yeast; hit rate 1.3% among 330,000; S. cerevisiae tim23-1 growth, BacTiter-Glo luminescence, 24 h; AID 463212; inhibition, % at 20 µM;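 active = growth inhibition of the mutant yeast at or above 50%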;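 also: temperature-sensitive mutant grown at 25 °C; plate controls were DMSO-treated mutant yeast for no effect and medium wells lacking yeast for full effect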
TIM10 inh: inhibits growth of TIM10 yeast strain; inhibition, % at 10 µM; S. cerevisiae TIM10 strain growth, BacTiter-Glo luminescence, 24 h; hit rate 1.4% among 330,000;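 active = inhibition of 40% or more at the single tested concentration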;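 also: wild-type TIM10 isogenic control strain grown at permissive 25 °C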
tim10-1 conf: tim10-1 yeast growth inhibition, confirmed; S. cerevisiae tim10-1 ts strain growth, BacTiter-Glo, 24 h; hit rate 56% among 7,400; shares compounds with tim10-1 inh; AID 463213; inhibition, % at 20 µM;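 active = inhibition of yeast growth at or above a set limit in either of two repeat tests at 20 µM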;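 also: tim10-1 mutant grown at permissive 25 °C to find synthetic lethal compounds; 0% = DMSO yeast wells and 100% = medium wells without yeast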
Active calls of the source: *; / = no result given. Rows were chosen to be rich in hits. Some 4.1% of all compounds tested hit in one or more screens of this group.

SMILES	NALP1 inh	tim10-1 inh	NALP3 yeast inh	tim23-1 inh	TIM10 inh	tim10-1 conf
Cc1nc2cc(-c3sccc3-n3cccc3)nn2c(C)c1C	-8	46*	14	41	20	34*
Cc1ccc(C)c(N2CCN(C(=O)CCC(=O)Nc3nnc(C(F)(F)F)s3)CC2)c1	9	55*	-8	36	15	18
N#Cc1c(Nc2ccccc2)sc(C(=O)c2ccccc2)c1N	26	11	28	18	26	/
COc1ccc(CC(=O)Nc2nc(-c3ccccc3)c(C(C)=O)s2)cc1OC	10	48*	4	18	12	27
O=C(Nc1nc(-c2cc(F)ccc2F)cs1)C1=NN(c2ccccc2)C(=O)CC1	0	45*	14	17	38	26
O=C1N/C(=C/c2ccc(Br)s2)C(=O)N1c1ccccc1	2	46*	6	11	-7	30
CC(=O)[C@H]1CC[C@H]2[C@@H]3CC=C4C[C@@H](O)CC[C@]4(C)[C@H]3CC[C@]12C	/	18	47	15	4	/
O=C(CCN1C(=O)S/C(=C\c2ccccc2)C1=O)N1CCCCC1	-7	44*	9	38	8	39*
CCOc1cc(/C=C2\CN(CC)C/C(=C\c3ccc(O)c(OCC)c3)C2=O)ccc1O	-6	49*	20	42	34	29
O=C(Nc1ccc(N2CCOCC2)c(Cl)c1)c1c(F)c(F)c(F)c(F)c1F	18	50*	-95	24	32	40*
CSc1ncccc1C(=O)Nc1nc(C(C)(C)C)cs1	6	11	39	44	18	/
CCC(c1nnnn1Cc1ccccc1)N1CCN(c2ccccc2)CC1 (stereo unspecified)	2	41*	-10	13	1	24
CC1(C)OC(=O)N(c2ccccc2)C12C=Cc1c(ccc3ccccc13)O2 (stereo unspecified)	23	43*	-2	-9	23	7
COc1cccc(-n2c(=O)c3cc(OC)c(OC)cc3n(CC(=O)Nc3cc(C)[nH]n3)c2=O)c1	-33	10	1	14	-1	/
Cc1ccc(NC(=O)CSC2=Nc3ccccc3C3CC=NN23)c(C)c1 (stereo unspecified)	47	44*	4	25	17	9
Cc1cccc(NC(=O)c2ccc3c(c2)OCCO3)c1	8	-15	27	50	3	/
COc1ccc2nc(N3CCC(C)CC3)c(C#N)cc2c1	23	46*	5	21	3	9
O=S(=O)(c1cccc(COc2c(Cl)cccc2Cl)c1)N1CCOCC1	/	40*	17	30	0	15
C/C(=N\NC(=O)c1nnn(-c2nonc2N)c1CN1CCOCC1)c1ccc(CC(C)C)cc1	9	-4	16	-3	-4	/
CN(/N=C/c1ccccc1Cl)c1ncc(Cl)cc1C(F)(F)F	17	14	11	9	1	/
COc1ccc(C(=O)COc2ccc(F)cc2)c(O)c1C	-8	9	25	5	11	/
Cc1cccc(NC(=S)N/C(=N/S(=O)(=O)c2ccccc2)c2ccccc2)c1	6	42*	17	20	26	14
CCOC(=O)c1ccc(NC(=O)c2cccc3c2C(=O)N(CC2CCCO2)C3)cc1 (stereo unspecified)	19	47*	17	36	18	43*
COc1ccc(-c2cc(-c3ccccc3O)[nH]n2)cc1OC	-2	17	3	25	29	/
COc1cc(S(=O)(=O)Nc2ccc(Br)cc2)ccc1N	9	-9	1	10	2	/
SMILES	NALP1 inh	tim10-1 inh	NALP3 yeast inh	tim23-1 inh	TIM10 inh	tim10-1 conf
Cc1ccc(C(=O)NCC(=O)NCC(c2cccs2)N(C)C)cc1C (stereo unspecified)	/	9	9	5	0	/
COC(=O)c1cn(-c2ccccc2)nc1-c1ccc(OC)c(OC)c1	9	42*	21	38	15	9
O=C(NCCO)C(=O)NCC1OCCCN1S(=O)(=O)c1ccc2c(c1)OCCO2 (stereo unspecified)	3	7	0	11	0	/
O=C(CCc1ccccc1)NNC(=S)NC(=O)c1ccccc1	-1	-40	31	-7	13	/
Cc1ccc(S(=O)(=O)/C(C#N)=C/c2c[nH]c3ccccc23)cc1	-9	49*	9	35	30	24
CCCCc1ccc(NS(=O)(=O)c2cccs2)cc1	-7	41*	27	41	33	17
O=C(O)c1ccc(-c2nc(-c3ccccc3)c(-c3cccs3)[nH]2)cc1	/	9	-40	20	20	/
CCOc1ccc(-c2n[nH]c(C)c2Oc2ccc(OC)cc2)c(O)c1	1	44*	-4	41	34	47*
CC1=NN(c2ccccc2)C(=O)/C1=C\c1c(C)[nH]n(-c2ccccc2)c1=O	13	12	22	7	11	/
CC(C)(C)[C@H]1COC(=O)CCC/C=C/C[C@H](CC(=O)NCCO)C(=O)N1	/	-8	17	-6	-5	/
CCOC(=O)N1CCN(S(=O)(=O)c2ccc(C(=O)NNc3nc4c(C)cc(C)cc4s3)cc2)CC1	27	6	9	22	-57	/
O=C(N/C(=C\c1ccc([N+](=O)[O-])cc1)C(=O)N1CCCCC1)c1ccccc1	-1	28	-3	22	1	/
O=[N+]([O-])/C(C(Cl)=C(Cl)Cl)=C(/Sc1ccccc1)N1CCCCC1	-7	41*	19	42	26	45*
COc1ccc(NC(=O)C2C(c3ccccc3)C2(Cl)Cl)cc1 (stereo unspecified)	0	2	19	18	18	/
Clc1ccc(Cn2ncc3c(NCc4ccco4)ncnc32)c(Cl)c1	18	42*	28	45	12	25
O=C1CC2(CCN(C(=O)c3cccc(F)c3)CC2)Oc2ccccc21	/	9	10	3	1	/
N#Cc1sc2nc(-c3cccs3)cc(-c3ccc(Cl)cc3)c2c1N	-10	17	3	3	10	/
CCOc1ccc(-n2c(CCc3ccccc3)n[nH]c2=S)cc1	-10	41*	13	17	24	18
O=c1c2cn[nH]c2nc(SCc2cc(=O)n3cc(Br)ccc3n2)n1-c1ccc(Br)cc1	4	16	3	1	11	/
Cc1ccc(CNc2ccc(S(=O)(=O)N3CCOCC3)cc2[N+](=O)[O-])cc1	40	17	33	27	7	/
O=C1CCN(Cc2ccc([N+](=O)[O-])cc2)CCN1[C@H](CO)c1ccccc1	27	17	5	0	-10	/
